High-throughput results: PubChem, several laboratories
Sampled rows, rich in hits. Any-hit rate of the full collection: about 7.2%.
VLA-4 inh – inhibition in a human VLA-4 binding assay; P13612; inhibition, % (about 7 µM as worked out from the volumes in the protocol); 0.2% of 330,000 active; VLA-4 expressing cells, ligand binding flow cytometry; AID 2557; in the data active = inhibition above about 50%
ALR H2O2 inh – human ALR oxidase inhibition via reduced H2O2. 3.8% of 290,000 active. purified ALR, DTT oxidation, H2O2 HRP-luminol luminescence. inhibition, % (concentration not given with the values). AID 485317. P55789;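 active = mean replicate inhibition above about 79%, with every replicate also reaching it, limit read from the data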
AHR activator – activators of human aryl hydrocarbon receptor; AID 2796; 2.5% of 320,000 active; activation, % at 5 µM; AHR-responsive luciferase reporter cells, luminescence; in the data active = activation above about 47%;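 also: 0% = vehicle wells and 100% = reference agonist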
Mot1-301 SUMO – blocks SUMOylation pathway, rescuing yeast Mot1-301 growth | 1% of 320,000 active | S. cerevisiae Mot1-301 growth rescue, ATP luminescence, 38.5C; percent above DMSO median, 100 means doubled | growth rescue, % at 18.8 µM;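 active = every valid replicate shows activation above 250% relative to neutral control wells; inactive = the rest, any valid replicate at or below 250%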;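 also: OY570 slx delta 5 strain wells were the positive control but not used for scaling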
Efflux pump mplx – blocks antifungal efflux pumps in multiplex yeast assay. S. cerevisiae Candida pump triplex, Nile Red efflux. inhibition, % at 10 µM. 0.44% of 330,000 active;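 active = plate passing quality check with inhibition over a set limit, or well fluorescence over plate mean plus 4 SD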;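 also: Nile Red retained in pooled yeast measured as flow cytometry median fluorescence; 0% = buffer negative control and 100% = Enniatin B positive control; higher means more Nile Red kept so more efflux inhibition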
A1 inh – inhibitors of the anti-apoptotic protein A1, read as caspase activation; AID 2462; MEF A1-2A-BIM cells, Caspase-Glo 3/7 luminescence, 3 h; percent of clofoctol response, vehicle zero; caspase activation, % (concentration not given with the values); 0.066% of 330,000 active;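 active = over half of replicate activation scores above 10%, or exactly half above 10 with the replicate mean above 10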
Active calls of the source: *; ? = inconclusive; . = no result shown.

SMILES	VLA-4 inh	ALR H2O2 inh	AHR activator	Mot1-301 SUMO	Efflux pump mplx	A1 inh
O=c1c(O)c(-c2ccc3c(c2)OCO3)oc2ccccc12	-0.6	.	69.3*	24.4	0.2	-0.1
Cc1sc2nc(-c3ccccc3)[nH]c(=O)c2c1-c1ccccc1	-9.7	-6.7	48.0*	289.4	-0.1	-0.2
CCOC(=O)N1CCN(C(=O)c2cccn3c(=O)c4sccc4nc23)CC1	0.1	-1.7	1.6	4.2	-0.1	0.9
Oc1ccc(/C=C/c2cc(O)cc(O)c2)cc1	7.5	79.2*	9.0	-4.9	0.2	-7.8
C=CCN1CC(O)=C(c2nc3ccccc3[nH]2)C1=N	5.4	83.5*	3.0	-2.1	-0.1	0.6
Oc1cc2c(cc1O)C1c3ccc(O)c(O)c3OCC1(O)C2 (stereo not drawn)	3.1	99.6*	-0.6	-18.2	0.5	0.1
COc1cc(C(=O)NNC(=O)c2cc(=O)[nH]c3ccccc23)cc(OC)c1OC	-2.5	-1.0	0.1	-8.6	0.0	-1.0
CC1(C)CC(=O)C2=C(C1)Nc1ccccc1NC2c1ccc(F)c(F)c1 (stereo not drawn)	11.5	98.7*	1.7	4.3	-0.1	-0.1
CN1CCN(C2=Nc3cc(Cl)ccc3Nc3ccccc32)CC1	4.3	.	4.8	593.2	0.0	-0.8
COc1ccc(C)c2sc(NC(=O)CCS(=O)(=O)c3ccccc3)nc12	10.5	4.6	52.3*	9.4	-0.1	-0.4
Cc1[nH]n(-c2ccccc2)c(=O)c1/C=N/NC(=O)C(C)C	-9.1	21.3	5.5	-5.8	0.0	1.3
COC(=O)CNC(c1ccccc1)c1cc(Br)ccc1N (stereo not drawn)	14.0	99.2*	-3.0	-6.8	-0.1	1.1
COc1ccc(-n2c(-c3cc(-c4ccccc4)sc3N)n[nH]c2=S)cc1	8.9	2.2	1.2	5.2	-0.1	0.5
O=C(CNC(=O)c1ccco1)N/N=C/c1cc(Br)ccc1O	-6.8	.	9.5	17.1	-0.1	-0.1
O=C(NCC1CC1)c1ccc(Nc2nc3ccc(Br)cc3[nH]2)cc1	-5.0	97.8*	31.2	65.5	0.1	-0.3
O=C(COc1ccc(S(=O)(=O)Nc2ccccc2)cc1)NCc1cccnc1	10.5	6.8	-2.1	1.3	-0.2	0.0
COc1ccc(-n2nnnc2SCc2nc3ccccc3s2)cc1	9.1	92.7*	15.4	-13.1	0.1	0.0
CCOC(=O)C(CC)/C(C)=N\NC(=O)c1ccccc1O (stereo not drawn)	6.9	23.9	55.6*	4.2	0.8	0.2
O=C1c2ccc(Cl)cc2S(=O)(=O)c2cccc(C(=O)N3CCN(c4ccc(Cl)cn4)CC3)c21	-0.6	-2.6	0.6	7.1	0.0	2.4
COc1ccc(-c2sc(Nc3ccccc3)n[n+]2-c2ccccc2)cc1Br	33.4	.	64.3*	-15.4	-0.1	-2.2
O=S(=O)(NCC1CCCO1)c1ccccc1F (stereo not drawn)	-2.2	-5.9	-0.6	14.0	0.0	0.6
O=S1(=O)CCO[C@H]2Cc3ccccc3[C@H]2N1Cc1ccc(F)cc1	11.2	.	0.4	23.1	0.0	0.4
CCOC(=O)C1CCCN(C2=NC(=O)/C(=C/c3ccc(O)c(OCC)c3)S2)C1 (stereo not drawn)	-299.3	95.9*	1.2	-28.0	-0.1	1.3
O=C(NCc1cccs1)c1nc2c(nnn2Cc2ccccc2Cl)c(=O)[nH]1	3.7	94.8*	-6.0	-25.4	-0.1	-0.1
Cc1cc(S(=O)(=O)NC(C)C)ccc1OCC(=O)NCc1ccccc1	-6.8	-1.5	6.3	2.0	-0.2	-0.1
SMILES	VLA-4 inh	ALR H2O2 inh	AHR activator	Mot1-301 SUMO	Efflux pump mplx	A1 inh
COc1ccc(NC2CCCN(C(=O)c3ccc(OC)cc3OC)C2)cc1 (stereo not drawn)	-0.4	99.2*	4.4	72.8	0.1	-0.1
COc1ccc(OC)c(CN2CCCC(CO)C2)c1 (stereo not drawn)	42.2	-3.6	0.6	173.8	0.0	1.2
CCOC(=O)C1CCCN(C2=NC(=O)/C(=C/c3ccc(OC)cc3)S2)C1 (stereo not drawn)	29.7	-1.6	3.9	1.0	0.0	0.1
NNc1nc(-c2ccccc2)nc2sc3c(c12)CCCC3	-10.6	-11.5	74.7*	179.1	3.2	-6.3
Cc1ccc2c(c1)c(C1=c3ccccc3=NC1=O)c(O)n2C	3.0	.	66.0*	21.2	0.1	?
COc1cc(NC(=O)COC(=O)c2cnccn2)c(C)cc1[N+](=O)[O-]	18.1	-4.4	7.9	164.7	0.0	0.1
COc1ccc(CCNC(=O)C2CCN(S(=O)(=O)c3cccs3)CC2)cc1OC	13.3	-2.2	-0.1	1.1	-0.1	0.6
Nc1ccc(-c2nc3cc(N)ccc3s2)cc1	8.0	98.6*	40.2	.	-0.1	-9.8
CC1=C(C)CS(=O)N(S(=O)(=O)c2ccccc2)C1 (stereo not drawn)	4.5	98.8*	2.0	22.0	-0.2	-0.6
